Measured values published in PubChem BioAssay.

assay: inhibitors of the yeast RAM network, pilot screen, dse1pr::URA3 reporter, 5-FOA selection (AID 869);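 further: 0% = DMSO wells with no growth and 100% = 10 µM 1-NA-PP1 with full growth; RAM network block rescues cells from 5-FOA so hits raise OD615 growth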; details: S. cerevisiae dse1pr::URA3 5-FOA growth, OD615, 2 d; at 10 µM; stronger effect = higher value; strain carries analog-sensitive mutant Cbk1 kinase;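 active means inhibition over a set limit, the all-compound mean plus 3 SD, in both replicate runs; inconclusive means over that limit in just one replicate run; inactive means at or under that limit in both runs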

inhibition, inactive:
Nc1nc(N2CCCCC2)nc(N(c2ccccc2)c2ccccc2)n1 0.36%
O=C1c2ccccc2C(Nc2cccnc2)N1Cc1ccccc1Cl (centres undefined) 0.17%
CCN1CCN(c2nc3c(c(=O)[nH]c(=O)n3C)n2CCSc2nc3ccccc3s2)CC1 0.9%
COc1cc(C(O)c2nc3ccccc3n2C)cc(OC)c1OC (centres undefined) 1.35%
CCOC(=O)N1CCC(Nc2nc3ccccc3n3cnnc23)CC1 1.23%
COc1ccc(C2C(C(C)=O)=C(C)N=c3s/c(=C/c4ccc5c(c4)OCO5)c(=O)n32)cc1 (centres undefined) 0.93%
CCOC(=O)C1=C(C)N(C)C(=O)NC1c1ccccc1OC (centres undefined) 0.97%
CCCCS(=O)(=O)NC1=NCN(CCOC(=O)c2ccccc2)CN1 0.005%
COc1ccc(-n2c(Cc3cccn3C)nnc2SCC(=O)Nc2cccc(Cl)c2)cc1 0.615%
CCC1CCCCN1C(=O)CSc1nnc(-c2ccc(OC)cc2)o1 (centres undefined) 2.38%
COc1ccc(N(CC(=O)Nc2ccc3c(c2)OCO3)S(=O)(=O)c2c(C)nn(C)c2C)cc1 2.33%
CCOc1ccc(C2CC(c3ccccc3C)n3nc(N)nc3N2)cc1 (centres undefined) 1.23%
Cc1cc(N)n2nc(-c3ccccc3)cc2n1 1.33%
CCCCCn1c(CCNC(=O)CCC)nc2ccccc21 1.89%
O=C(c1ccc2c(c1)OCCO2)N1CCCCC1 0.88%
O=C(NCCc1c[nH]c2ccccc12)c1cnc2n(c1=O)CCS2 0.62%
CCc1cc(=O)n2[nH]c(C)c(-c3ccccc3OC)c2n1 2.31%
Cc1ccc(CSc2nc3c(c(=O)[nH]2)CCC3)cc1 3%
CN(CCNS(=O)(=O)c1ccc2c(c1)oc(=O)n2C)Cc1ccccc1 2.44%
COc1ccc(-c2nnc(SCC(=O)NC(C)c3ccccc3)o2)cc1 (centres undefined) 1.37%
CCOc1ccc(Cn2nnc(C(=O)Nc3cc(C)cc(C)c3)c2N)cc1 3.23%
CCCCCn1c(CN2CCN(C(=O)c3ccco3)CC2)nc2c1c(=O)n(C)c(=O)n2C -0.2%
CCN1CCN(Cc2ccc(NC(=O)Nc3ccccc3)cc2)CC1 1.09%
CCCN(CCC)C(=O)c1c(C)[nH]c(C(=O)OCC)c1C 2.12%
COc1cccc(C2CC(c3c(Cl)cccc3Cl)n3nc(N)nc3N2)c1 (centres undefined) -0.3%
Cc1c(C(=O)OCc2ccccc2)[nH]c2c1C(=O)CC(c1ccco1)C2 (centres undefined) 1.69%
Cn1c(=O)c2c(nc(SCCOc3ccc4ccc(=O)oc4c3)n2C)n(C)c1=O 0.27%
COc1ccc(NC(=O)CN(c2cc(C)cc(C)c2)S(=O)(=O)c2c(C)noc2C)cc1OC 3.25%
CCOc1ccc(N2CC(C(=O)Nc3ccccc3OC)CC2=O)cc1 (centres undefined) 1.8%
CC(C)CNc1oc(-c2ccc(F)cc2)nc1C#N 0.19%
O=C(Nc1nnc(N2CCCCCC2)s1)c1cc(-c2ccc(Br)cc2)on1 1.98%
Cc1ccc(N=Cc2ccc[nH]2)c(O)c1 1.36%
CCCOC(=O)c1[nH]c2c(c1C)C(=O)CC(c1cc(OC)c(OC)c(OC)c1)C2 (centres undefined) 2.23%
C=CCSc1nc2sc(C)c(C)c2c(=O)[nH]1 1.19%
O=C(c1ccc(Br)cc1)N1CCN(S(=O)(=O)c2ccccc2)CC1 1.71%
CN(C(=O)c1ccco1)c1nnc(C23CC4CC(CC(C4)C2)C3)s1 0.17%
COc1ccc(-c2nc3c(n2O)CCC/C3=N\O)cc1 0.805%
CC1CCC(NC(=O)C2(C)CCC(=O)N2Cc2cccnc2)CC1 (centres undefined) 0.41%
Cc1cnc(NC(=O)CSc2nnc(COc3c(C)cccc3C)o2)s1 1.23%
